HT1080 IDH1KD tx: toxicity to HT-1080 IDH1 knockdown cells (counter line) | HT-1080 IDH1 knockdown viability, ATP luminescence, 48 h | Potency, µM (highest dose often 46.1 µM), for the others: at the highest dose activity, negative = toxicity, hits mostly cytotoxic | 360,000 compounds, 2% hits | AID 686971;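 also: potency is read from the fitted curve at half-maximal effect; 0% = DMSO wells and -100% = cell-free medium wells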
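HT-1080-IDH1KD cells (IDH1 knocked down), 750/well in RPMI with 5% FBS, treated with compound 48 h at 37 degrees C. Viability by CellTiter-Glo luminescence, normalised to DMSO and no-cell wells; concentration-response curves classed.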
TDP1 cell noCPT: qHTS for Inhibitors of human tyrosyl-DNA phosphodiesterase 1 (TDP1): qHTS in cells in absence of CPT | DT40 Tdp1-/- hTDP1 cells, no CPT, ATP luminescence, 48 h | Potency, µM (doses to about 46.2 µM), without a hit: at the highest dose activity change, negative = growth inhibition, usual class: inhibitors | 420,000 compounds, 15% hits | AID 686978, 2013; also: potency is read from the fitted curve at half-maximal effect; nearly all actives have a fitted effect of over 55% in size
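A cellular qHTS used chicken DT40 cells lacking endogenous Tdp1 but carrying stably transfected human TDP1. Compounds were applied without camptothecin, and cell growth kinetics were judged by ATP-dependent luminescence after ≥48 hr.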
HT1080NT lethal: kills 2HG-producing HT-1080-NT fibrosarcoma cells. HT-1080-NT fibrosarcoma viability, CellTiter-Glo ATP luminescence, 48 h. 360,000 compounds, 1.6% hits. Potency, µM (titrated, usually from 46.1 µM), without a hit: top-dose activity, negative = less viability, actives largely listed as cytotoxic. AID 686970;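 also: NT is the 2HG producing partner of a matched IDH1 knockdown line; potency is read from the fitted curve at half-maximal effect; 0% = DMSO-treated cells and -100% = media-only wells without cells; nearly all actives have a fitted effect of over 55% in size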
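Viability of the 2HG-overproducing fibrosarcoma line after 48 hours of compound exposure at 37 degrees C was determined by luminescence with CellTiter-Glo, and concentration-effect curves were then fitted and categorized.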
IL-1B inflam inh: blocks inflammasome-driven IL-1 beta release | THP-1 LPS/ATP IL-1B secretion, AlphaLISA, 16 h; hits give low values | activity change, % at 57.5 µM | 360,000 compounds, 4.7% hits; in the data active = activity change below about -50%; inconclusive = mostly about -30% to -49%
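Secreted IL-1B measured by AlphaLISA bead assay after 16 h compound exposure of THP-1 cells; compounds (final up to 57.5 uM) added 1 h before LPS (250 ng/mL) and ATP (1.25 mM) stimulation; lower signal means less secretion.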
DT40 TDP1 CPT: DT40-hTDP1 cell growth loss with CPT. chicken DT40 Tdp1-/-;hTDP1 cells + 20 nM CPT, ATP luminescence, 48 h. Potency, µM (highest dose often 46.2 µM), without a hit: top-dose activity change, negative = growth inhibition, usual class: inhibitors. 420,000 compounds, 12% hits. AID 686979; also: potency is read from the fitted curve at half-maximal effect; nearly all actives have a fitted effect of over 55% in size
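Cell growth measured by CellTiter-Glo luminescence after a minimum 48 h, 37 C compound exposure with 20 nM CPT in Tdp1-knockout DT40 cells stably expressing hTDP1, seeded 400/well; qHTS titration format.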
12-LOX inh: blocks human arachidonate 12S-lipoxygenase; P18054; purified 12hLO, xylenol orange hydroperoxide absorbance; Potency, µM (titrated, usually from 108 µM), for inactives: at the highest dose activity change, negative = inhibition, actives largely listed as inhibitors; 580,000 compounds, 1.1% hits; also: potency is read from the fitted curve at half-maximal effect
Target sequence (P18054 whole entry, looked up): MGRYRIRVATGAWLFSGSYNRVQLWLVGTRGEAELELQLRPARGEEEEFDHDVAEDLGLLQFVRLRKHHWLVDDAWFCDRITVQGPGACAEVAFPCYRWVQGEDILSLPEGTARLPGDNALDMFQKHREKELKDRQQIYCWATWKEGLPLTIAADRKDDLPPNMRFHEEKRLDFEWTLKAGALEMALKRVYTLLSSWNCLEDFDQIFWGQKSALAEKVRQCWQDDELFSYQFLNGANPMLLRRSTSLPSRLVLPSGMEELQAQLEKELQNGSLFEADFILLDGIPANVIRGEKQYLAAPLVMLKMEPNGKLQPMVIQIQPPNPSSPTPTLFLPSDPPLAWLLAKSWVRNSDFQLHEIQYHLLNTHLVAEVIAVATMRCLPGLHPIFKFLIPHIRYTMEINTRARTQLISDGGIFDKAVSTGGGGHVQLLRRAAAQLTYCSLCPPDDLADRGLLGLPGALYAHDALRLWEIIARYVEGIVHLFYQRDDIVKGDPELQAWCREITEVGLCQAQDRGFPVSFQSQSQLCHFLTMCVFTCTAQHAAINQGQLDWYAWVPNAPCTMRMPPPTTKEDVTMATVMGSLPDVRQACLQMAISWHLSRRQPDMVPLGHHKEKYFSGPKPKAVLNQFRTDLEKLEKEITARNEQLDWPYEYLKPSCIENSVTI
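Purified human 12hLO at 150 nM in 25 mM Hepes, 0.01% Triton X-100, pH 7.0, preincubated 15 min at room temperature with compound. Reaction started with 40 uM arachidonic acid, 30 min at room temperature. Hydroperoxide measured by Fe-xylenol orange, 573/405 nm absorbance ratio.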
* = called active by the depositor; u = inconclusive; x = no result shown; [ ] = another dose, or the depositor's remark. This excerpt belongs to a sample that is enriched for hits. Unless noted, calls follow the shape of the dose curve; as a rule, active = well fitted curve in the direction sought with a large enough effect; inconclusive = small, poorly fitted or top-dose-only effect, or another doubt; inactive = no such curve, though single readings can be large; an effect the other way counts as inactive or inconclusive. Unless noted, % is scaled to controls: 0 for no effect and ±100 for the full control effect.

SMILES	HT1080 IDH1KD tx	TDP1 cell noCPT	HT1080NT lethal	IL-1B inflam inh	DT40 TDP1 CPT	12-LOX inh
COc1ccc(CNC(=O)c2cc3cc4ccc(C)cc4nc3o2)cc1	x	23µM*	x	x	u	0%
O=C(C1CCCN(Cc2ccccc2[N+](=O)[O-])C1)N1CCCCC1 (stereo not drawn)	0%	-29%	14%	26	-29%	2µM*
CC12CCC(=O)C=C1C(O)CC1C2CCC2(C)C1CCC2(O)C(=O)CO (stereo not drawn)	-3%	-18%	0%	4	u	-5%
CCOC(=O)c1cnc2cc(F)c(F)cc2c1N1CCN(C)CC1	x	x	x	x	x	10%
CCC(CC)N1C[C@@H](CO)[C@H](c2nc(CCOC)no2)C1	x	x	x	x	x	37%
Cc1ccc2c(c1)Oc1ccc(S(=O)(=O)N(C)Cc3ccccc3)cc1C(=O)N2	x	x	x	x	x	-8%
CCC(C)c1ccc(C(N)C(C)C)cc1 (stereo not drawn)	x	x	x	x	x	5%
Cc1cc(N2CCOCC2)nc2ccc(NC(=O)Nc3ccccc3)cc12	x	x	x	x	x	-20%
CN1c2cc(C(=O)Nc3cccc(Cl)c3)ccc2C(=O)N2CCCCC21 (stereo not drawn)	x	x	x	x	x	34%
COC(=O)N/N=C/c1ccc(-c2ccc(Cl)cc2Cl)o1	-10%	-9%	-1%	2	3%	41%
Cc1ccc(NC(=O)C2CCCN2S(=O)(=O)c2ccc3c(c2)CCCC(=O)N3)cc1C (stereo not drawn)	x	21µM*	x	x	u	-7%
Cc1cc(NC(=O)CCc2ncc(-c3ccc(Cl)cc3)o2)no1	x	x	x	x	x	-24%
CCOc1ccccc1NC(=O)CSc1nncc2ccccc12	0%	-25%	-2%	-84*	2%	-5%
Cc1cccc(N2CCN(C(=O)Cn3cnc4sc(C)c(S(=O)(=O)N5CCN(c6ncccn6)CC5)c4c3=O)CC2C)c1 (stereo not drawn)	x	15µM*	x	x	16µM*	u
O=C(NCc1ccnc(OCC(F)(F)F)c1)c1ccc(Cl)o1	x	x	x	x	x	8%
O=C(Nc1ccc2nc(SCC(=O)N3CCc4ccccc43)sc2c1)c1ccc(F)cc1	x	8.2µM*	x	x	10µM*	-15%
NC(=O)c1cc([N+](=O)[O-])c(Cl)cc1NCc1cccnc1	-6%	u	4%	-77*	u	4%
O=C1/C(=C/c2ccccc2)CCCc2ccccc21	9%	u	16%	-19	-16%	u
CC(C)(C)c1csc(N/N=C/c2cccnc2)n1	-16%	1%	0%	-99*	21%	u
CN1CCC(OC2CCN(C(=O)C3CC3)CC2)CC1	x	x	x	x	x	49%
N#CCCn1cc(/C=N/O)c(-c2ccc(Cl)cc2)n1	-25%	-6%	-2%	-23	-16%	u
CC(N1CCOC1=O)S(=O)(=O)c1ccccc1 (stereo not drawn)	1%	-6%	4%	1	1%	35µM*
CCOC(=O)C1CCCN(CCN(C)C)C1 (stereo not drawn)	x	x	x	x	x	-10%
CCOC(=O)c1c(-n2cnnn2)sc2c1CCCC2	3%	-21%	2%	-28	-22%	-20%
O=C(NC1CCN(c2ccccc2)C1=O)c1cccc(Cl)c1 (stereo not drawn)	x	x	x	x	x	45%
SMILES	HT1080 IDH1KD tx	TDP1 cell noCPT	HT1080NT lethal	IL-1B inflam inh	DT40 TDP1 CPT	12-LOX inh
Cc1ccc(SC(C)C(=O)Nc2ccc(F)cc2F)cc1 (stereo not drawn)	x	x	x	x	x	5%
O=C(Nc1ccc(F)cc1)Nc1csc2ccccc12	u	23µM*	u	x	23µM*	-2%
Cc1ccc(C(=O)Nc2nnc(S(=O)(=O)N3c4ccccc4CC3C)s2)cc1 (stereo not drawn)	x	23µM*	x	x	u	-13%
Cc1ccccc1NC(=S)NCCSc1ccc(Cl)cc1	-1%	18µM*	-1%	-82*	u	45µM*
N#Cc1c(Nc2ccc(Cl)cc2)s[nH]c1=O	u	12µM*	-6%	-73*	15µM*	u
CCOc1ccc(OCCOc2ccc(/C=C/C(=O)O)cc2OCC)cc1	1%	3%	-1%	-8	34%	-6%
COCc1nc2ccccc2n1Cc1ccccc1C	-2%	u	5%	-6	u	8%
CN(C)CCN(C)Cc1c2ccccc2c(CN(C)CCN(C)C)c2ccccc12	21µM*	18µM*	u	-84*	18µM*	u
CCOc1ccccc1NC(=O)CN(c1ccc(C)cc1)S(=O)(=O)c1c(C)n[nH]c1C	u	u	u	-95*	u	-4%
CN(Cc1cnn(C)c1)C(=O)c1csc2nc(-c3cccc(C(F)(F)F)c3)cn12	x	x	x	x	x	21%
CCC1CCCCN1C(=O)c1cc(COc2ccc3ncccc3c2)on1 (stereo not drawn)	u	1µM*	-22%	-19	1.8µM*	3%
O=C(COC(=O)/C=C/c1ccccc1)NNC(=O)c1ccc([N+](=O)[O-])cc1	2%	-2%	5%	-2	1%	7%
Cn1c(N)c(C(=O)CCl)c(=O)n(C)c1=O	6%	u	4%	u	7.3µM*	u
COC(CNC(=O)C1CCN(c2ncnc3sc(C)c(C)c23)CC1)OC	x	x	x	x	x	0%
COc1ccc(/C=N/NC(=O)c2ccc(N(C)S(=O)(=O)c3ccccc3)cc2)cc1	-10%	23µM*	-2%	-22	u	-4%
O=C(/C=C/c1ccc(S(=O)(=O)N2CCOCC2)cc1)N1CCCCC1	15%	-24%	3%	0	-1%	8%
Cc1cnc(C)c(-c2cccc3c2OC(CNC(=O)C2(c4ccc(Cl)cc4)CC2)C3)n1 (stereo not drawn)	x	21µM*	x	x	-14%[9.04 µM]	9%

Compound activity as filed in PubChem.
